# Screening data: PubChem BioAssay, National Center for Advancing Translational Sciences (NCATS)
# VDR inh = inhibitors of human vitamin D receptor; P11473; VDR-SRC2-3 peptide fluorescence polarization, 2 h; Potency, µM, inactives show max response, negative = inhibition, usual class: inhibitors; 400,000 compounds, 0.93% hits; also: potency is read from the fitted curve at half-maximal effect
# Target sequence (P11473 whole entry, looked up): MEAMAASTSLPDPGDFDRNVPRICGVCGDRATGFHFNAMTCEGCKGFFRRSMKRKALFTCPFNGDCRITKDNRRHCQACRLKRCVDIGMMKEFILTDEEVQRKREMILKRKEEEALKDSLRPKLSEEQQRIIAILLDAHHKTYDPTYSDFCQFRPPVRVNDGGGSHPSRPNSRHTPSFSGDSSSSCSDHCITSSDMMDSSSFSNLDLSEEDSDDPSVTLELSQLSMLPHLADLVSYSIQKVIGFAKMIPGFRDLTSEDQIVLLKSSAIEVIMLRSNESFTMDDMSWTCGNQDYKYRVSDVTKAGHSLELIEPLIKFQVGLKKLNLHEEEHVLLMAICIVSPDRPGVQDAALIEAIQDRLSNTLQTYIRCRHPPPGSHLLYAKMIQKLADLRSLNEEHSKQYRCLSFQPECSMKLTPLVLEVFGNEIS
#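 FP read-out; VDR + SRC2-3 coactivator peptide; 23 nl compound by pintool; 2 h RT incubation; reagents held at 4 deg C, protected from light.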
# G9a inh = inhibitors of human histone lysine methyltransferase G9a | G9a H3K9 monomethylation, AlphaScreen, 2 h | Potency, µM (highest dose often 102 µM), inactives show top-dose activity, negative = inhibition, hits mostly inhibitors | 350,000 compounds, 8.8% hits | AID 504332; also: potency is read from the fitted curve at half-maximal effect; nearly all actives have a fitted effect of over 75% in size
# Target sequence (Q96KQ7 913-1193 limits assumed): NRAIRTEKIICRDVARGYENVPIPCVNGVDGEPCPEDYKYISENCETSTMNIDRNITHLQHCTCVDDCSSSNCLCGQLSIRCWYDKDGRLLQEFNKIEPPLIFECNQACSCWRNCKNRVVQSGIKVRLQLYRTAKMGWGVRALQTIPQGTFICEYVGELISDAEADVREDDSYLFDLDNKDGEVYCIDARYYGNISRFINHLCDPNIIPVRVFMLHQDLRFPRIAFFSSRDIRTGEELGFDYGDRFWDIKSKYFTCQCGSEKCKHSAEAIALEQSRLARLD
#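 AlphaScreen detection with an anti-monomethyl H3K9 antibody quantified product after a 2 h room-temperature reaction containing 500 nM biotinylated H3K9 peptide, 20 µM SAM and 20 nM enzyme, which had been preincubated 15 min with compound.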
# Mm-Cpn inhibitor = blocks the Methanococcus maripaludis chaperonin Mm-Cpn. Potency, µM (highest dose often 76.9 µM), inactives show top-dose activity, negative = inhibition, most hits filed as inhibitors. 330,000 compounds, 0.031% hits. purified Mm-Cpn ATPase, ADP Transcreener TR-FRET. AID 504842; also: potency is read from the fitted curve at half-maximal effect; nearly all actives have a fitted effect of over 80% in size
#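 Purified archaeal Mm-CPN (25nM final) preincubated 10 min at 37degC with compound, then 10uM ATP for 30 min at 37degC; ADP measured by HTRF Transcreener TR-FRET; buffer 30 mM TRIS pH 7.4, 100mM KCl, 5mM MgCl2, 1mM DTT.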
# PLK1 PBD inh = PLK1 (human) polo-box domain binding inhibition; P53350; Plk1 PBD binding of FITC phosphopeptide, fluorescence polarization; Potency, µM, for inactives: max response, negative = inhibition, usual class: inhibitors; 360,000 compounds, 2.8% hits; AID 720504; also: potency is read from the fitted curve at half-maximal effect; series mostly up to about 57 µM; nearly all actives have a fitted effect of over 65% in size
# Sfp PPTase inh = blocks B. subtilis Sfp PPTase activity; 310,000 compounds, 3.5% hits; AID 1490; Potency, µM, for the others: largest response in the series, negative = inhibition, actives largely listed as inhibitors; Biochemical Sfp PPTase activity, qHTS;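 also: the enzyme is Sfp with the accession as filed and its product quenches rhodamine fluorescence; potency is read from the fitted curve at half-maximal effect; 0% = enzyme reaction without inhibitor and -100% = no enzyme wells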
#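 After 15 min at room temperature with compound, 15 nM Sfp received 5 uM rhodamine-CoA plus 12.5 uM BHQ-2-ybbR (50 mM Hepes pH 7.6, 10 mM MgCl2). Rate came from the fluorescence difference over 30 min, ex 525/em 598 nm.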
# CCT chaperon mod = cytosolic chaperonin activity modulation; purified chaperonin ATPase assay, HTRF ADP detection, 30 min; activity change, % (test concentration not listed), hits read low; 360,000 compounds, 0.3% hits; AID 651819; in the data active = activity change below about -30%
#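 TRiC (40 or 20 nM final, by batch activity) in 30 mM Tris pH 7.4, 100 mM KCl, 5 mM MgCl2, 1 mM DTT was treated with compound at 76 uM single dose, then 10 uM ATP, 30 min at 37 °C. ADP was read by HTRF Transcreener.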
# The depositor's hits bear a star; ? = inconclusive; · = no result given; [ ] = another dose, or the depositor's remark. An excerpt weighted towards active compounds, which were near 10% of everything screened. Unless noted, calls follow the shape of the dose curve; as a rule, active = well fitted curve in the direction sought with a large enough effect; inconclusive = small, poorly fitted or top-dose-only effect, or another doubt; inactive = no such curve, though single readings can be large; an effect the other way counts as inactive or inconclusive. Unless noted, % is scaled to controls: 0 for no effect and ±100 for the full control effect.
SMILES,VDR inh,G9a inh,Mm-Cpn inhibitor,PLK1 PBD inh,Sfp PPTase inh,CCT chaperon mod
Cn1c(C(=O)NCCc2c[nH]c3ccccc23)cc2sccc21,-8.1%,39.8µM*,0.2%,-2.4%,11.8%,2.1
Cc1ccc(OCC(=O)N(C)CC(=O)Nc2ccc(N3CCOCC3)cc2)cc1,-20.7%,4.5%[0.501 µM],-0.5%,3.5%,·,-2.3
N=C1Sc2ccccc2C2=NCCCN12,·,0.112µM*,·,·,·,·
CN(CC(=O)Nc1ccc(Cl)cc1)Cc1cc(=O)n2ccsc2n1,-2.2%,?,-1.2%,29.9µM*,-0.9%,2.0
COc1ccc(NC(=O)CN(C)C(=O)c2cc(-c3cccs3)nn2-c2ccccc2)cc1,-28.2%,50.1µM*,-1.7%,-5.1%,·,4.4
C=CCOc1ccc(-c2n[nH]c(=S)o2)cc1,-17.9%,10.9%[0.501 µM],-2.7%,-18.1%,-5.1%,-5.4
CN(C)CCCNc1c2c(nc3ccccc13)CCC2,-28.3%,39.8µM*,-2.3%,26.7µM*,3.7%,-0.2
O=C(NCc1ccc(Cl)cc1)C1CCN(c2nn3cc(-c4ccc(F)cc4)nc3s2)CC1,-5.1%,3.8%[59 µM],·,·,·,·
CCOc1ccc(S(=O)(=O)Nc2ncn[nH]2)cc1,-4.8%,20.6%,-10.8%,-13.6%,16.9%,-2.4
CCN1C(=O)C(F)(CC)C(=O)c2ccccc21 (stereo not drawn),-6.6%,3.9%,3.6%,-14.9%,5.1%,-3.3
S=c1[nH]nc(-c2ccc(Cl)cc2)n1-c1ccc2c(c1)OCCO2,-8.6%,1.78µM*,-8.3%,-11.4%,?,0.9
CCCC[n+]1ccn(-c2nc3ccccc3nc2[N-]S(=O)(=O)c2cccs2)c1,5.3%,24.7%[59 µM],-4.4%,-4.4%,35.5µM*,-1.6
Cc1nc2ccccc2c(C)c1C(=O)c1ccccc1,-17.4%,50.1µM*,2.3%,23.8µM*,13.1%,0.4
NC(=O)CC(NC(=S)NCc1ccccc1)C(=O)O (stereo not drawn),-5.9%,70.8µM*,0.0%,21.2µM*,?,0.5
c1ccc(-c2ccccc2OCCN2CCCC2)cc1,-21.2%,7.94µM*,1.2%,-10.1%,-8.5%,-0.7
CCNC(=O)COC(=O)/C=C/c1cccc([N+](=O)[O-])c1,-13.2%,0.1%,0.7%,-7.2%,0.3%,-2.7
COc1cc(/C=C2/C(=O)ON=C2c2ccccc2)ccc1O,50.1µM*,?,1.9%,?,50.1µM*,-1.9
Cc1nn(C)c(C)c1S(=O)(=O)N1CCC(C(=O)NC2CCCc3ccccc32)CC1 (stereo not drawn),-15.2%,7.0%,-1.6%,26.7µM*,9.6%,0.5
O=C(O)c1ccc2c(c1)ncn2C1CCCCCC1,10.3%,10.2%[59 µM],-1.1%,-28.4%,89.1µM*,-0.2
CN(C)/N=C/C=C1\CC/C(=C\c2ccc(Br)cc2)C1=O,6.4%,50.1µM*,1.2%,3.7%,-7.6%,-0.6
COCc1cc(=O)[nH]c(/N=C(\N)Nc2cccc(Cl)c2)n1,4.4%,17.8µM*,-1.4%,-2.7%,?,-1.0
CCOC(=O)c1ccc(NC(=O)C(C)Sc2nc(=O)cc(N)n2CCc2ccccc2)cc1 (stereo not drawn),-23.7%,-32.8%[59 µM],·,·,·,·
COc1ccc(-n2c(C)nc3cc(C(=O)NC4CCCC4)ccc32)cc1,?,-19.1%[59 µM],·,·,·,·
COC(=O)c1[nH]c2cc(OC)c(OC)cc2c1NC(=O)Oc1ccccc1,10.1%,2.82µM*,-8.3%,-20.1%,44.7µM*,-0.9
Cc1cc2ccccc2n2c(SCC(=O)Nc3cccc(C(F)(F)F)c3)nnc12,-16.4%,-43.9%[59 µM],·,·,·,·
SMILES,VDR inh,G9a inh,Mm-Cpn inhibitor,PLK1 PBD inh,Sfp PPTase inh,CCT chaperon mod
O=C(O)CCCC/C=C\C[C@@H](O)/C=C/C=C/C=C\[C@@H](O)CCCC(=O)O,-6.8%,·,·,·,-13.2%,·
CC1(C2(O)CCCCC2)NCCc2ccccc21 (stereo not drawn),4.6%,31.6µM*,0.7%,-3.5%,·,0.9
CC(C)CN(C)c1nc(N)c(C(=O)N=C(N)N)nc1Cl,·,16.1%[12.7 µM],·,·,·,·
Cc1ccc(C)c2c1cc(C)c1nnc(SCC(=O)c3cccs3)n12,-5.4%,12.6µM*,-7.6%,-22.9%,-4.4%,-1.3
O=c1cc(-c2ccc(F)cc2F)[nH]c2ccc(F)cc12,0.2%,?,·,·,-3.7%,·
CCCCn1c2ccccc2c2nnc(SCC(=O)Nc3ccc(NC(C)=O)cc3)nc21,-17.7%,?,·,·,·,·
CCOc1ccc(OCCn2ccnc2)cc1,-9.9%,10µM*,0.0%,-7.4%,?,0.5
O=C1Nc2ccccc2N=C(c2ccccc2)C1Br (stereo not drawn),-21.2%,·,1.2%,7.7%,44.7µM*,0.8
c1ccc2[nH]c(NN=C3CCCCCC3)nc2c1,8.8%,-5.7%,0.1%,-17.8%,21.2%,-0.5
CCC1CCCCN1C(=O)CCS(=O)(=O)c1cc2c(cc1C)NC(=O)CO2 (stereo not drawn),4.2%,8.91µM*,·,·,·,·
CCCc1cc(-n2ccnc2)n2c(nc3ccccc32)c1C#N,-14.8%,39.8µM*,-3.7%,38.3%,8.8%,-0.1
Cc1ccc(S(=O)(=O)Nc2ccc3c(c2)CCCN3C(=O)c2cccs2)cc1,4.1%,3.2%[59 µM],·,·,·,·
CN(CCCS(=O)(=O)[O-])c1ccc(/C=C/c2ccc3ccccc3[n+]2C)cc1,-11.6%,31.6µM*,-8.0%,-9.2%,-9.3%,-1.7
CC(=O)/C(=N/Nc1cccc(C)c1)N1CCOCC1,1.4%,0.631µM*,-0.6%,-7.9%,-4.9%,-0.4
Cc1cc(=O)[nH]c2nnc(SCc3c(F)cccc3Cl)n12,1.3%,4.6%[59 µM],·,·,·,·
COc1cc(C2SCC(=O)N2CCN2CCCCC2)ccc1O (stereo not drawn),-5.5%,50.1µM*,1.3%,-10.9%,23.5%,-3.5
Cc1ccc(CSc2ccc(-c3ccco3)nn2)cc1,-4.1%,17.8µM*,-5.4%,-10.0%,28.2µM*,-0.7
COc1ccc(CC(=O)N2CCN(c3ccccc3F)CC2)cc1OC,-2.8%,25.1%[59 µM],-3.8%,5.3%,12.6%,0.6
CC(NCCC(Cc1ccccc1)c1ccco1)c1ccccc1 (stereo not drawn),-17.4%,-29.9%,-0.7%,29.9µM*,6.6%,1.4
CC(C)(C)C1CCC(=NNC(=O)C(=O)NCc2cccnc2)CC1 (stereo not drawn),-4.2%,?,0.9%,-21.6%,18.8%,0.2
O=C(NC1CCCCCC1)c1ccc2c(c1)sc1nc(-c3ccc(F)cc3)cn12,-2.5%,-18.6%[59 µM],·,·,·,·
NC(=S)N=Nc1c(O)cc(O)c2[nH]c(=O)ccc12,?,·,·,7.52µM*,·,0.2
